In PubChem BioAssay (EPA / NIEHS):
Active and inactive are the calls of the source. Rule for the calls: active = hit-call score of the fitted dose curve at least 0.9, where 1 is the maximum; inactive = score below 0.9.

Key:
[1] = read-out: Interleukin-1 alpha (IL1a), IL1A (gene 3552); assay: BSK_KF3CT_IL1a: BioMAP Diversity Plus: KF3CT Assay for Interleukin-1 alpha (IL1a) Biomarker Activity (AID 2283070); conditions: primary human keratinocytes with fibroblasts; actives raise or lower the signal
Procedure, shortened: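 Primary human keratinocyte plus foreskin fibroblast co-culture, dosed and measured at 24 h in 96-well plates. IL-1a level quantified by ELISA; bidirectional fit relative to DMSO.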

[2] = read-out: TIMP metallopeptidase inhibitor 2 (TIMP2), TIMP2 (gene 7077); assay: BSK_KF3CT_TIMP2: BioMAP Diversity Plus: KF3CT Assay for TIMP metallopeptidase inhibitor 2 (TIMP2) Biomarker Activity (AID 2283071); conditions: primary human keratinocytes with fibroblasts; actives raise or lower the signal
Procedure, shortened: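 Co-culture of human primary keratinocytes and foreskin fibroblasts, measured 24 h after chemical dosing. TIMP-2 quantified by ELISA and fitted in both directions relative to DMSO. Cytotoxicity checked in parallel cultures by SRB total-protein staining.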

[3] = read-out: C-C motif chemokine 2 (Homo sapiens) (UniProt P13500); assay: BSK_KF3CT_MCP1: BioMAP Diversity Plus: KF3CT Assay for Monocyte Chemoattractant Protein 1 (MCP1/CCL2) Biomarker Activity (AID 2283073); conditions: primary human keratinocytes with fibroblasts; actives raise or lower the signal
Procedure, shortened: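 Human keratinocyte plus foreskin fibroblast primary co-culture exposed to chemical for 24 h. MCP-1 levels measured by ELISA. Bidirectional curve fitting relative to DMSO negative control as baseline.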

[4] = read-out: Matrix Metallopeptidase 9 (MMP9), MMP9 (gene 4318); assay: BSK_KF3CT_MMP9: BioMAP Diversity Plus: KF3CT Assay for Matrix Metallopeptidase 9 (MMP9) Biomarker Activity (AID 2283074); conditions: primary human keratinocytes with fibroblasts; actives raise or lower the signal
Procedure, shortened: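 Human keratinocyte and foreskin fibroblast co-culture exposed to chemicals for 24 h; MMP9 biomarker measured by ELISA, bidirectional fitting relative to DMSO; cytotoxicity tracked by SRB total protein staining in parallel cultures.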

[5] = read-out: urokinase plasminogen activator (uPA), PLAU (gene 5328); assay: BSK_KF3CT_uPA: BioMAP Diversity Plus: KF3CT Assay for urokinase plasminogen activator (uPA) Biomarker Activity (AID 2283075); conditions: primary human keratinocytes with fibroblasts; actives raise or lower the signal
Procedure, shortened: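 Primary human keratinocyte/foreskin fibroblast co-culture exposed to chemical; uPA measured by ELISA at 24 h. Bidirectional fit versus DMSO, with parallel SRB total-protein staining for cytotoxicity.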

[6] = read-out: CD40, CD40 (gene 958); assay: BSK_LPS_CD40: BioMAP Diversity Plus: LPS Assay for CD40 Biomarker Activity (AID 2283076); conditions: primary human HUVEC with PBMC; actives raise or lower the signal
Procedure, shortened: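 Primary human umbilical vein endothelial cells co-cultured with peripheral blood mononuclear cells, LPS-stimulated, were dosed with chemical and read 24 h later. CD40 levels were measured by ELISA and fitted bidirectionally against DMSO as negative control and baseline.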

[7] = read-out: E-selectin (Homo sapiens) (UniProt P16581); assay: BSK_LPS_Eselectin: BioMAP Diversity Plus: LPS Assay for Eselectin Biomarker Activity (AID 2283077); conditions: primary human HUVEC with PBMC; actives raise or lower the signal
Procedure, shortened: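 Human umbilical vein endothelial cells co-cultured with peripheral blood mononuclear cells under LPS stimulation; E-selectin measured by ELISA 24 h after chemical dosing. Activity fitted bidirectionally against DMSO as negative control and baseline.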

[8] = read-out: Interleukin-8 (IL8), CXCL8 (gene 3576); assay: BSK_LPS_IL8: BioMAP Diversity Plus: LPS Assay for Interleukin-8 (IL8) Biomarker Activity (AID 2283078); conditions: primary human HUVEC with PBMC; actives raise or lower the signal
Procedure, shortened: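 Human umbilical vein endothelial cells co-cultured with PBMC were stimulated with LPS; IL-8 levels were measured by ELISA 24 h after chemical dosing. Activity was fitted bidirectionally against DMSO as negative control and baseline.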

[9] = BSK_LPS_SRB: Viability Assessment in the BioMAP Diversity Plus: LPS Assay (AID 2283079); conditions: primary human HUVEC with PBMC;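 note: total protein by sulforhodamine B absorbance as a cytotoxicity measure; measured one day after compound addition; fitted in both directions against DMSO so loss or gain of signal counts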
Procedure, shortened: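 Human umbilical vein endothelial cells co-cultured with PBMC (LPS system) were dosed for 24 h. Total protein was stained with 0.1% sulforhodamine B after 10% TCA fixation, read at 560 nm, and fitted bidirectionally against DMSO baseline.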

[10] = read-out: Interleukin-1 alpha (IL1a), IL1A (gene 3552); assay: BSK_LPS_IL1a: BioMAP Diversity Plus: LPS Assay for Interleukin-1 alpha (IL1a) Biomarker Activity (AID 2283080); conditions: primary human HUVEC with PBMC; actives raise or lower the signal
Procedure, shortened: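 Human umbilical vein endothelial cells co-cultured with peripheral blood mononuclear cells were LPS-stimulated and exposed to test chemicals for 24 h. IL-1 alpha was quantified by ELISA, with bidirectional curve fitting against DMSO as the negative control and baseline.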

[11] = read-out: Monocyte Chemoattractant Protein-1 (MCP1), CCL2 (gene 6347); assay: BSK_LPS_MCP1: BioMAP Diversity Plus: LPS Assay for Monocyte Chemoattractant Protein-1 (MCP1) Biomarker Activity (AID 2283081); conditions: primary human HUVEC with PBMC; actives raise or lower the signal
Procedure, shortened: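 HUVEC plus PBMC co-culture (human primary cells, LPS system) exposed to test chemical for 24 h; MCP-1 measured by ELISA. Bidirectional curve fitting against DMSO baseline; parallel SRB total-protein staining flags overt cytotoxicity.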

[12] = BSK_LPS_PGE2: BioMAP Diversity Plus: LPS Assay for Prostaglandin E2 (PGE2) Biomarker Activity (AID 2283082); conditions: primary human HUVEC with PBMC; actives raise or lower the signal
Procedure, shortened: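 HUVEC plus human PBMC co-culture stimulated with LPS; secreted PGE2 quantified by ELISA 24 h after chemical dosing. Activity fitted bidirectionally against DMSO baseline; parallel SRB staining (0.1% SRB after 10% TCA fixation, 560 nm) flags overt cytotoxicity.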

[13] = read-out: Tissue Factor, F3 (gene 2152); assay: BSK_LPS_TissueFactor: BioMAP Diversity Plus: LPS Assay for Tissue Factor Biomarker Activity (AID 2283084); conditions: primary human HUVEC with PBMC; actives raise or lower the signal
Procedure, shortened: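 Human umbilical vein endothelial cells co-cultured with peripheral blood mononuclear cells were dosed and stimulated with LPS. Cell-surface CD142 was quantified by ELISA at 24 h. Activity was fitted bidirectionally against DMSO baseline.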

[14] = read-out: Tumor necrosis factor (Homo sapiens) (UniProt P01375); assay: BSK_LPS_TNFa: BioMAP Diversity Plus: LPS Assay for Tumour Necrosis Factor alpha (TNFa) Biomarker Activity (AID 2283085); conditions: primary human HUVEC with PBMC; actives raise or lower the signal
Procedure, shortened: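 Human umbilical vein endothelial cells co-cultured with PBMC and stimulated with LPS. TNFa was measured by ELISA 24 h after chemical dosing, fitted bidirectionally relative to DMSO.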

[15] = read-out: Vascular cell adhesion molecule 1 (VCAM1), VCAM1 (gene 7412); assay: BSK_LPS_VCAM1: BioMAP Diversity Plus: LPS Assay for Vascular cell adhesion molecule 1 (VCAM1) Biomarker Activity (AID 2283086); conditions: primary human HUVEC with PBMC; actives raise or lower the signal
Procedure, shortened: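 Human umbilical vein endothelial cells co-cultured with PBMC and stimulated with LPS; VCAM-1 measured by ELISA 24 h after dosing. Bidirectional curve fitting against DMSO baseline; cytotoxicity tracked in parallel by SRB total-protein staining.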

[16] = read-out: CD38, CD38 (gene 952); assay: BSK_SAg_CD38: BioMAP Diversity Plus: SAg Assay for CD38 Biomarker Activity (AID 2283087); conditions: primary human HUVEC with PBMC; actives raise or lower the signal
Procedure, shortened: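 Human HUVEC plus PBMC co-culture stimulated with superantigen; CD38 measured by ELISA 24 h after chemical dosing. Fluorescence read-out, bidirectional fit against DMSO; cytotoxicity tracked in parallel by SRB and Alamar Blue.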

[17] = read-out: CD40, CD40 (gene 958); assay: BSK_SAg_CD40: BioMAP Diversity Plus: SAg Assay for CD40 Biomarker Activity (AID 2283088); conditions: primary human HUVEC with PBMC; actives raise or lower the signal
Procedure, shortened: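 Human umbilical vein endothelial cells co-cultured with PBMC; CD40 levels measured by ELISA with fluorescence read-out 24 h after chemical dosing. Gain or loss of signal fitted bidirectionally against DMSO baseline.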

[18] = read-out: CD69, CD69 (gene 969); assay: BSK_SAg_CD69: BioMAP Diversity Plus: SAg Assay for CD69 Biomarker Activity (AID 2283089); conditions: primary human HUVEC with PBMC; actives raise or lower the signal
Procedure, shortened: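 Values derive from bidirectional fitting relative to DMSO vehicle. Cells: umbilical vein endothelium plus peripheral blood mononuclear cells, treated 24 h before fluorescent ELISA for CD69.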

[19] = read-out: Macrophage colony-stimulating factor (MCSF), CSF1 (gene 1435); assay: BSK_LPS_MCSF: BioMAP Diversity Plus: LPS Assay for Macrophage colony-stimulating factor (MCSF) Biomarker Activity (AID 2283083); conditions: primary human HUVEC with PBMC; actives raise or lower the signal
Procedure, shortened: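 Human umbilical vein endothelial cells co-cultured with peripheral blood mononuclear cells were exposed to compound for 24 h. M-CSF levels were measured by ELISA, and bidirectional curve fitting used DMSO as the negative control and baseline.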

Measured: outcome

Sequence of E-selectin (Homo sapiens) (P16581 whole entry, looked up): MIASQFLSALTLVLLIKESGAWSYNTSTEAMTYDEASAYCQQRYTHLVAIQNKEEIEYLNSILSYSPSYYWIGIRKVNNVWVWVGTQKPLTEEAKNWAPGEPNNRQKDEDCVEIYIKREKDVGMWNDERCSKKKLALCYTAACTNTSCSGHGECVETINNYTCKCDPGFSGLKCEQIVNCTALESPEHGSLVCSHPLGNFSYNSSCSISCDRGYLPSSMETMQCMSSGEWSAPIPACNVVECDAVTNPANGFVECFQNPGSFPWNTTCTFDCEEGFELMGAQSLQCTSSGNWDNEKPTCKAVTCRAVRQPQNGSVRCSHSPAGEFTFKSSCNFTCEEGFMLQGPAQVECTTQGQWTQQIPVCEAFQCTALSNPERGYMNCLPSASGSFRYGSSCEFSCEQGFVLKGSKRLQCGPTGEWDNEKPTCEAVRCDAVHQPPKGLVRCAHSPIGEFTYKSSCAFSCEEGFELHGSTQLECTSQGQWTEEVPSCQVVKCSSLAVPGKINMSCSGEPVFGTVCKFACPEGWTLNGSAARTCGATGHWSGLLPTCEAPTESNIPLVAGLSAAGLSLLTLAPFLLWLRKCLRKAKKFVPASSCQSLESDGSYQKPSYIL
Sequence of Tumor necrosis factor (Homo sapiens) (P01375 whole entry, looked up): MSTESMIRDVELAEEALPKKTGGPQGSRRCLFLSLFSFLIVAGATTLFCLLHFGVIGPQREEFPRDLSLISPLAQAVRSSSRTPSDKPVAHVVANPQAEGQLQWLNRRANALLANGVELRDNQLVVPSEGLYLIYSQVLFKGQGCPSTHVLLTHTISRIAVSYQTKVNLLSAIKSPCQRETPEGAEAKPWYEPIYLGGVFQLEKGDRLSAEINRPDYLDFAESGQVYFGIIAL

OCC(F)(F)C(F)(F)C(F)(F)F
inactive: [1] | [2] | [3] | [4] | [5] | [6] | [7] | [8] | [9] | [10] | [11] | [12] | [13] | [14] | [15] | [16] | [17] | [18]

COC(=O)CCC(F)(F)C(F)(F)C(F)(F)C(F)(F)F
inactive: [1] | [2] | [3] | [4] | [5] | [6] | [7] | [8] | [9] | [10] | [11] | [12] | [19] | [13] | [14] | [15] | [16] | [17] | [18]

CCCCCCCCC(F)(F)C(F)(F)C(F)(F)C(F)(F)C(F)(F)C(F)(F)F
inactive: [1] | [2] | [3] | [4] | [5] | [6] | [7] | [8] | [9] | [10] | [11] | [12] | [13] | [14] | [15] | [16] | [17] | [18]
